Here are results for 20 compounds from PubChem BioAssay (EPA / NIEHS).

Inconclusive results are not listed. Activity calls are given as the source filed them. Rule for the calls, unless noted: active = hit-call score of the fitted dose curve at least 0.9, where 1 is the maximum; inconclusive = response in the unintended direction; inactive = score below 0.9.

Test [1] has as its system Thyroperoxidase (TPO), gene 54314. Description: CCTE_Simmons_AUR_rTPO: CCTE's Amplex UltraRed Assay for Thyroperoxidase (TPO) Inhibition, Simmons Lab (AID 2283662).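 For AC50: potency for loss of signal meaning inhibition of peroxidase activity.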 The method in brief:
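Rat thyroid microsomes (5 ug protein) with 25 uM Amplex UltraRed and 300 uM H2O2 in 200 mM phosphate buffer, 30 min at 37C in dark; fluorescence 544/590 nm. Eight concentrations, 5 nM–87.5 uM final, 0.5% DMSO, triplicate biological replicates.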

Test [2] is described as follows: CCTE_Simmons_CellTiterGLO_HEK293T: Viability Assessment in CCTE's Assays for Thyroperoxidase (TPO) Inhibition, Simmons Lab (AID 2283665).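 For AC50: cells exposed to compound for 24 h before readout; actives reduce ATP signal below DMSO vehicle meaning cytotoxicity.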 The essentials: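 HEK293T cells in DMEM with 1% FBS, dosed 24 h at 37C with 8 concentrations, 5 nM–87.5 uM final, 0.5% DMSO. ATP measured by CellTiter Glo luminescence; loss of signal vs DMSO, three biological replicates.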
The target in test [3] is Luciferin 4-monooxygenase (Photinus pyralis) (UniProt P08659). Description: CCTE_Simmons_QuantiLum_inhib_2: CCTE's Firefly Luciferase Inhibition Assay, Simmons Lab (AID 2283767).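 For AC50: potency for inhibitors that lower luciferase luminescence relative to DMSO.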 The method in brief:
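Cell-free recombinant firefly luciferase (5 ng/well) in 200mM potassium phosphate with 1 mg/ml BSA, 30 min at 37C with 8 concentrations from 5 nM to 87.5 uM [final], 0.5% DMSO. Luminescence read after D-luciferin (150uM)/dATP (147uM) reagent injection, pH 7.8; triplicates.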

Test [4] can be described thus: ACEA_ER_AUC_viability: ACEA Biosciences xCELLigence Real-Time Cell Analysis on Estrogen Receptor Agonism for Viability (AID 2283782).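 Note: continuous compound exposure with impedance area under curve over 80 h; hit means loss of impedance signal meaning reduced cell growth or viability.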 The essentials:
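T-47D; phenol red-free RPMI1640 + 10% CS-FBS; 8 conc., 1:4 serial, max 100 uM final, ≤0.5% DMSO; n = 2; continuous exposure; impedance monitored to 80 h post-dose; AUC vs DMSO.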

In test [5] the target is Cellular tumor antigen p53 (Homo sapiens) (UniProt P04637). As to the kind of experiment: TOX21_p53_BLA_p4_ratio: Tox21 HCT-116 p53 Agonism Beta-lactamase Assay, Ratio, Phase 4 (AID 2283601). The method in brief:
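Signal is the blue/green (460nm/530nm) ratio of cleaved versus uncleaved CCF4-AM substrate, read after 2 h substrate loading. Cells were HCT116 carrying the p53-responsive beta-lactamase reporter, dosed 16 h at 37C, 5% CO2; CellTiter-Glo measured in parallel.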

The target of test [6] is PGR (gene 5241) (UniProt P06401). Description: TOX21_PR_BLA_Followup_Antagonist_ratio: Tox21 HEK293 Progesterone Receptor (PR) Antagonism Beta-lactamase Follow-Up Assay, Ratio (AID 2283934). The essentials: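 PR-UAS-bla HEK293T cells, 3,000/well in 2% charcoal-stripped FBS, given compound plus 1nM R5020 agonist for 16 hr at 37C. Beta-lactamase FRET substrate 2 hours, ratio cleaved/uncleaved fluorescence; viability by CellTiter-Glo in same wells.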

Test [7] can be described thus: TOX21_PR_BLA_Followup_Agonist_viability: Viability Assessment in the Tox21 HEK293 Progesterone Receptor (PR) Agonism Beta-lactamase Follow-Up Assay (AID 2283935).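 Note: signal loss means lower viability so actives are cytotoxic.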 The method in brief:
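PR-UAS-bla HEK293T cells in 2% charcoal-stripped FBS medium, plated 6 hr before compound addition, exposed 16 hr at 37C. Viability read by CellTiter-Glo ATP luminescence after 30 min at room temperature, in the same wells as the beta-lactamase readout.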

A short description of test [8]: TOX21_PR_BLA_Followup_Antagonist_viability: Viability Assessment in the Tox21 HEK293 Progesterone Receptor (PR) Antagonism Beta-lactamase Follow-Up Assay (AID 2283936).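 Note: hits lower the luminescence signal meaning cytotoxicity.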 The essentials: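 PR-UAS-bla HEK293T cells (3,000/well, 2% charcoal-stripped FBS) given compound plus R5020 agonist, 16 h at 37C. CellTiter-Glo added after bla read, 30 min at room temperature; luminescence loss indicates cytotoxicity.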

The target in test [9] is PGR (gene 5241) (UniProt P06401). As to the kind of experiment: TOX21_PR_LUC_Followup_Agonist: Tox21 HEK293 Progesterone Receptor (PR) Agonism Luciferase Follow-Up Assay (AID 2283937; active = hit-call score of the fitted dose curve at least 0.9, where 1 is the maximum; inactive = score below 0.9). The method in brief:
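HEK293-PR-A-luc cells, conditioned 5 days in 10% charcoal-stripped FBS medium, seeded 3,000/well for 5 h, then compound-treated 16 h at 37C. ONE-Glo luminescence read after 30 min at room temperature; gain of signal versus DMSO.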

Test [10] has the same target. As to the kind of experiment: TOX21_PR_LUC_Followup_Antagonist: Tox21 HEK293 Progesterone Receptor (PR) Antagonism Luciferase Follow-Up Assay (AID 2283938).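 Note: curve fitted upward as signal gain over DMSO baseline despite antagonist label.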 The method in brief:
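HEK293-PR-A-luc cells, 3,000/well, preincubated 5 h at 37C before compound addition in DMSO; 16 h compound exposure at 37C. ONE-Glo luciferase luminescence read after 30 min at room temperature, fitted relative to DMSO baseline.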

Luciferin 4-monooxygenase (Photinus pyralis), sequence (P08659 whole entry, looked up): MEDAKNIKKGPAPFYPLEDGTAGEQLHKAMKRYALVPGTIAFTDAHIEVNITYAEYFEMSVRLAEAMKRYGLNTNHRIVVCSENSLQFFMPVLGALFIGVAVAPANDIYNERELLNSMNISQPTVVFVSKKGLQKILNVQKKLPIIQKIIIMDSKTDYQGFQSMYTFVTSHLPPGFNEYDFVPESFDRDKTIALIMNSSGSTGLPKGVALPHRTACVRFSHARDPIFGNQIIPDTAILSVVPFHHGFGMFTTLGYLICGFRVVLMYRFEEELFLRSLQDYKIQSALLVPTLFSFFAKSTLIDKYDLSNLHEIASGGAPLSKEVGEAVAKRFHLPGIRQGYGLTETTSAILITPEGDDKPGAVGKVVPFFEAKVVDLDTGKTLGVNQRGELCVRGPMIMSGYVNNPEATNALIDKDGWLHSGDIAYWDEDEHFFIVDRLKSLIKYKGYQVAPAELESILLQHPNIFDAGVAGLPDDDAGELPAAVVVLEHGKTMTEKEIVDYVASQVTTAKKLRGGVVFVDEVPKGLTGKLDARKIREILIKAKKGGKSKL
Cellular tumor antigen p53 (Homo sapiens), sequence (P04637 whole entry, looked up): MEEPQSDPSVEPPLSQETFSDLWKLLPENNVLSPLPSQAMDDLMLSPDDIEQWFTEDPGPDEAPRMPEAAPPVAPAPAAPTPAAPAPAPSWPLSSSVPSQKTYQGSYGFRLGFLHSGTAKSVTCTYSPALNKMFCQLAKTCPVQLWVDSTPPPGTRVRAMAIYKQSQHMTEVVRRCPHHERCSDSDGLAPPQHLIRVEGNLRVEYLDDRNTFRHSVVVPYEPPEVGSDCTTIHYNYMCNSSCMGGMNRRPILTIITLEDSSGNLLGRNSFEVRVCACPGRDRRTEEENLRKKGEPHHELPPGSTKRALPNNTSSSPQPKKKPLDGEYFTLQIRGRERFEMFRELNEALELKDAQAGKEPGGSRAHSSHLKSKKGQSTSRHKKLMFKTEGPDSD
PGR (gene 5241), sequence (P06401 whole entry, looked up): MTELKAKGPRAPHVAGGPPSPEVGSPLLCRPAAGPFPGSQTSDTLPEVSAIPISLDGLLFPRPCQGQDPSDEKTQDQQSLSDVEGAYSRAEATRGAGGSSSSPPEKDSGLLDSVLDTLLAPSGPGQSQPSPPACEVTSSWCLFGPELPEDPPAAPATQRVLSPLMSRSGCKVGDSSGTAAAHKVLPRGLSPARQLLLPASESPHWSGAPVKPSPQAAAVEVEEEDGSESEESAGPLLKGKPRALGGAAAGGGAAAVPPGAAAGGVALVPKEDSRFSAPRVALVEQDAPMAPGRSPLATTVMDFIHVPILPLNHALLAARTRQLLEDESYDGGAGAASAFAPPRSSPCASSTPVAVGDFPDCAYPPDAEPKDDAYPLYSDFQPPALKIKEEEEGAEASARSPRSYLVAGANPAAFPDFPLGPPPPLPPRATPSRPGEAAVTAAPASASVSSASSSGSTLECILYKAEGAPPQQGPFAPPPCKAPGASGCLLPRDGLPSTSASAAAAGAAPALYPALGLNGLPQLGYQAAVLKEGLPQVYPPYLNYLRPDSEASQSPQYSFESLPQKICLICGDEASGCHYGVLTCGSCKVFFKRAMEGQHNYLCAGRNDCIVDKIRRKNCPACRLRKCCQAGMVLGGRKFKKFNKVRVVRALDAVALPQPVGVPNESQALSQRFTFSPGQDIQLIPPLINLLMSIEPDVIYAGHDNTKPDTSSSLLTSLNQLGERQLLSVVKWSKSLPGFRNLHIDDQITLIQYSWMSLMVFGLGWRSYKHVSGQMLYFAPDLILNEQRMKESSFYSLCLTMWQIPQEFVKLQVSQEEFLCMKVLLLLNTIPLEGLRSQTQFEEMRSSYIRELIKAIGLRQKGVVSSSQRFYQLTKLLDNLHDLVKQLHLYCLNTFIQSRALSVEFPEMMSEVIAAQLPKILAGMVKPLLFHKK

Turning to `CCOC(=O)c1cccc(O)c1`, the compound was classed as inactive in test [1], in [2] and in [3].

Turning to `O=C(NO)c1ccccc1O`, the AC50 in [1] is 0.358 µM (active). In addition, in test [3], the compound was called inactive.

Consider `OC(c1ccccc1)c1ccccc1`, for which the outcome in [1] and in test [3] was inactive.

In the case of `CSc1nc2ccccc2s1`, the result in [1] was inactive. The AC50 in [2] is 53.6 µM (active); in test [3] it was 35.1 µM (active).

As to `O=C(O)c1c(Cl)ccc(Cl)c1Cl`, the call in test [4] was inactive.

For `NC(=O)Oc1ccc(Cc2ccccc2)cc1`, the result in [5] was inactive.

For `O=[N+]([O-])c1ccc2[nH]c(=S)[nH]c2c1`, in test [1], the concentration at half-maximal activity (AC50) is 0.315 µM (active). Moreover, in [3], the outcome was inactive.

On to `CCOc1ccccc1N`, for which the outcome in test [5] was inactive.

For the compound `Nc1ccc(S(=O)(=O)Nc2ccccc2)cc1`, the result in test [5] was inactive.

With `CCCCOC(=O)c1ccccc1O`, the result in [1] and in test [3] was inactive. Moreover, the AC50 in test [2] is 53.6 µM (active).

For `Cc1ccc(C=C2C(=O)C3(C)CCC2C3(C)C)cc1` (stereo not given), the compound was classed as inactive in test [1]. Besides, the AC50 in [2] is 15.3 µM (active).

Consider `CN(C)CC/C=C1\c2ccccc2COc2ccccc21`, for which, in test [5], the result was inactive.

For `Clc1ccc2c(c1)Nc1ccccc1S2`, the AC50 in test [6] was 19.4 µM (active); in test [10], 28.9 µM (active). Also, the compound was called inactive in test [7], in test [8] and in test [9].

As for `C=CC1CNC(=S)O1` (stereo not given), the AC50 in test [1] was 10.6 µM (active). Moreover, the result in test [3] was inactive.

For `O=Cc1c2ccccc2c(Cl)c2ccccc12`, in test [5], the outcome was inactive.

For `Oc1cccnc1`, the compound was called inactive in test [1], in test [2] and in [3].

Take `OCc1ncccc1O`: the compound was called inactive in test [1], in test [2] and in [3].

As for `Nc1nc(CC(=O)O)cs1`, in [5], the result was inactive.

As to `COc1cnc(NS(=O)(=O)c2ccc(N)cc2)nc1`, in test [5], the result was inactive.

Turning to `COc1c[nH]ccc1=O`, the outcome in [1] and in test [3] was inactive.
